Shown are actives, neighbours in structure and some others; about 6.8% of the full set was active somewhere.
T cruzi growth-1 – T. cruzi proliferation inhibition. T. cruzi beta-gal in NIH3T3, GalScreen luminescence, 90 h. inhibition, % at 8.34 µM. 5.9% of 77,000 active;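 active = mean inhibition above about 93%, with at least 55% of replicates each passing it, limit read from the data, passing the limit was not always enough; inconclusive = only one of those two conditions holds; inactive = neither condition holds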
Pf Dd2 inh – blocks growth of Plasmodium falciparum Dd2 parasites; P. falciparum Dd2 growth, SYBR Green, 72 h; active compounds read low; AID 1159554; 2.3% of 94,000 active; activity change, % at 10 µM; in the data active = activity change below about -80%; inconclusive = no clear call, values can overlap the other calls
C diff HTS – inhibitors of Clostridium difficile growth; Clostridium difficile clinical isolate growth, OD600, 24 h; active compounds read low; growth activity, negative = inhibition, % at 16 µg/mL (by protocol); 0.25% of 86,000 active;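 active = mean growth activity at or below -80% and every replicate also at or below -80%; inconclusive = mean at or below -80% but some replicate above -80%; inactive = mean growth activity above -80%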;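 note: 0% = DMSO wells and -100% = levofloxacin 16 µg/mL wells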
T cruzi growth-2 – inhibitors of T. cruzi proliferation; shares compounds with T cruzi growth-1; T. cruzi beta-gal in NIH3T3, GalScreen luminescence, 90 h; inhibition, % at 8.35 µM; 72% of 5,600 active; AID 651739;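 active = mean replicate inhibition above about 95% and at least 55% of replicates individually reaching it, limit read from the data; inconclusive = only one of the two criteria is met; inactive = neither criterion is met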
T cruzi growth-3 – inhibitors of T. cruzi proliferation | 21% of 5,600 active | shares compounds with T cruzi growth-1 | inhibition, % at 2.09 µM | T. cruzi beta-gal in NIH3T3, GalScreen luminescence, 90 h;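 active = mean inhibition above about 95%, with at least 55% of replicates also reaching it, limit read from the data; inconclusive = meets just one of the two conditions; inactive = meets neither condition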;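 note: plate controls were neutral control median for no effect and positive control median for full effect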
NIH3T3 tox – NIH/3T3 (mouse) viability loss | cytotoxicity (signal decrease), % at 8.35 µM | AID 651742 | NIH/3T3 viability, CellTiter-Glo ATP luminescence, 90 h | shares compounds with T cruzi growth-1 | 14% of 5,600 active;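 active = mean signal decrease across replicates above about 35% based on untreated-well scatter, with enough replicates individually passing, limit read from the data; inconclusive = no rule stated though some were filed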;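 note: 0% = median of neutral control wells and 100% = median of positive control wells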
NIH3T3 tox 2 – kills mouse NIH/3T3 fibroblasts. shares compounds with T cruzi growth-1. NIH/3T3 viability, CellTiter-Glo ATP luminescence, 90 h. inhibition, % at 24.9 µM. 56% of 5,600 active. AID 651744;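 active = mean loss of cell viability signal at or above a set limit, and enough replicates individually reaching it; inconclusive = meets only the mean limit or only the replicate share; inactive = meets neither condition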;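 note: 0% = median of neutral control wells and 100% = median of positive control wells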
Starred values were filed as active, the others as inactive; ? = inconclusive; . = no result shown.

SMILES | T cruzi growth-1 | Pf Dd2 inh | C diff HTS | T cruzi growth-2 | T cruzi growth-3 | NIH3T3 tox | NIH3T3 tox 2
O=C(N[C@@H]1CC[C@H](CCNS(=O)(=O)c2ccc(F)cc2)O[C@@H]1CO)c1cccc(F)c1 | . | . | -1.9 | . | . | . | .
COc1ccc(S(=O)(=O)Nc2cccc3c2O[C@H](CN(C)C)[C@H](C)CN([C@H](C)CO)C3=O)cc1 | 1.8 | 0.5 | -1.1 | . | . | . | .
Cc1noc(C)c1S(=O)(=O)Nc1ccc2c(c1)CC(=O)N([C@@H](C)CO)C[C@H](C)[C@H](CN(C)C(=O)Nc1ccc(F)cc1)O2 | 18.6 | 17.9 | -2.2 | . | . | . | .
C[C@H]1CN([C@@H](C)CO)C(=O)c2cc(C#Cc3ccccc3F)cnc2O[C@H]1CN(C)S(C)(=O)=O | 49.5 | 0.3 | . | . | . | . | .
C[C@@H]1CN([C@H](C)CO)C(=O)CCCn2cc(nn2)CO[C@H]1CN(C)C(=O)Nc1ccccc1 | 26.3 | -8.1 | 1.0 | . | . | . | .
CO[C@H]1CN(C)C(=O)c2ccc(NC(=O)Cc3ccccc3)cc2OC[C@H](C)N(CC2CC2)C[C@@H]1C | . | -38.5 | 2.4 | . | . | . | .
C[C@@H]1CN([C@@H](C)CO)C(=O)c2cc(NC(=O)CCC(F)(F)F)ccc2O[C@@H]1CN(C)S(=O)(=O)c1cn(C)cn1 | -99.3 | 6.3 | . | . | . | . | .
COc1ccc(NC(=O)N(C)C[C@@H]2Oc3ccc(NC(=O)CCCCCC(=O)Nc4ccccc4N)cc3C(=O)N([C@H](C)CO)C[C@@H]2C)cc1 | . | 33.7 | -1.2 | . | . | . | .
CC(C)CC#Cc1ccc2c(c1)O[C@@H](CN(C)CC1CCOCC1)[C@H](C)CN([C@@H](C)CO)S2(=O)=O | 107.1 | -63.3 | 12.5 | . | . | . | .
CCCN(C)C[C@@H]1OCCCC[C@@H](C)Oc2ccc(NS(=O)(=O)c3ccc(Cl)cc3)cc2C(=O)N([C@H](C)CO)C[C@@H]1C | -1.9 | -60.9 | -0.4 | . | . | . | .
C[C@@H]1CN([C@@H](C)CO)C(=O)c2cc(NC(=O)Nc3ccc(F)cc3)ccc2O[C@@H]1CN(C)Cc1ccc(-c2ccccc2)cc1 | 93.8* | -2.0 | 77.4 | 96.4* | 87.2 | 57.4* | 101.9*
COCCN(C[C@H]1N[C@H](CO)[C@H]1c1ccc(-c2cccc(F)c2)cc1)C(C)=O | -51.9 | 7.2 | -3.5 | . | . | . | .
CC(C)CC#Cc1ccc2c(c1)O[C@@H](CN(C)C(=O)c1ccccc1F)[C@H](C)CN([C@@H](C)CO)S2(=O)=O | 104.8* | -81.7* | 3.5 | 106.5* | 106.2* | ? | 105.5*
CCCN(C)C[C@@H]1Oc2cc(-c3ccccc3C)ccc2S(=O)(=O)N([C@@H](C)CO)C[C@@H]1C | . | -32.9 | . | . | . | . | .
COc1cccc(-c2ccc([C@@H]3[C@H]4CN(C(=O)NC(C)C)CCCCN4[C@H]3CO)cc2)c1 | 74.6 | 32.6 | -1.9 | . | . | . | .
C/C=C/c1ccc2c(c1)O[C@@H](CN(C)C(=O)Nc1ccc(C(F)(F)F)cc1)[C@@H](C)CN([C@@H](C)CO)S2(=O)=O | 81.3 | -38.7 | 9.6 | . | . | . | .
C/C=C/c1ccc2c(c1)O[C@@H](CN(C)Cc1ccccc1F)[C@@H](C)CN([C@H](C)CO)S2(=O)=O | 118.6* | -6.2 | 5.2 | 104.8* | 80.0 | 0.3 | 105.2*
C[C@H](CO)N1C[C@H](C)[C@@H](CN(C)Cc2ccc(-c3ccccc3)cc2)Oc2c(NC(=O)NC3CCCCC3)cccc2C1=O | 104.6* | -38.9 | 18.1 | 105.9* | 88.7 | -29.6 | 104.2*
C[C@@H]1CN([C@@H](C)CO)C(=O)c2cc(C#CC3CCCC3)cnc2O[C@@H]1CN(C)C(=O)Nc1ccccc1 | 63.2 | -9.5 | 12.0 | . | . | . | .
COc1cccc(NC(=O)N(C)C[C@H]2Oc3ncc(C#Cc4ccncc4)cc3C(=O)N([C@@H](C)CO)C[C@@H]2C)c1 | . | 25.9 | -5.5 | . | . | . | .
C[C@@H]1CN([C@H](C)CO)S(=O)(=O)c2ccc(C#Cc3ccccc3)cc2O[C@@H]1CN(C)C(=O)Cc1ccccn1 | ? | -71.4 | 0.5 | 108.6* | 73.4 | 23.9 | 58.5*
COc1ccc(NC(=O)N2CCCCN3[C@H](CO)[C@H](c4ccc(-c5ccccc5F)cc4)[C@H]3C2)cc1 | 81.3 | -21.9 | 82.4 | . | . | . | .
O=C(CN1CCOCC1)N1CCCCN2[C@H](C1)[C@@H](c1ccc(C#Cc3ccccc3F)cc1)[C@@H]2CO | 84.3 | -9.9 | -16.8 | . | . | . | .
N#Cc1ccc(-c2ccc([C@H]3[C@@H](CO)N4CCCCN(S(=O)(=O)c5ccccc5)C[C@H]34)cc2)cc1 | 116.5* | -54.2 | 14.8 | 113.1* | 82.5 | 18.0 | 71.3*
COc1ccc(CN(C)C[C@H]2OCCCC[C@@H](C)Oc3ccc(NC(=O)Cc4ccccc4)cc3C(=O)N([C@H](C)CO)C[C@H]2C)cc1 | 10.5 | -65.9 | -2.4 | . | . | . | .
SMILES | T cruzi growth-1 | Pf Dd2 inh | C diff HTS | T cruzi growth-2 | T cruzi growth-3 | NIH3T3 tox | NIH3T3 tox 2
C[C@@H]1CN([C@H](C)CO)C(=O)Cc2cc(NC(=O)Nc3ccc(C(F)(F)F)cc3)ccc2O[C@@H]1CN(C)C(=O)Nc1cccc2ccccc12 | 8.2 | -68.9 | 2.3 | . | . | . | .
C[C@H](CO)N1C[C@H](C)[C@@H](CN(C)C(=O)c2ccccc2)OCCCC[C@H](C)Oc2ccc(NS(C)(=O)=O)cc2C1=O | 63.4 | -23.6 | -0.9 | . | . | . | .
Cc1ccc(S(=O)(=O)Nc2ccc3c(c2)C(=O)N([C@@H](C)CO)C[C@@H](C)[C@@H](CN(C)C(=O)Nc2ccc(F)cc2)OCCCC[C@@H](C)O3)cc1 | 105.3* | -77.1 | . | 104.3* | 64.4 | -2.8 | -15.6
C[C@H]1CN([C@@H](C)CO)C(=O)c2cc(NC(=O)C3CCCCC3)ccc2O[C@@H]1CN(C)Cc1ccc(-c2ccccc2)cc1 | 104.3* | -42.4 | . | 109.0* | 70.4 | 32.8 | 21.1
O=C(NCC[C@H]1CC[C@H](NS(=O)(=O)c2ccc(F)cc2)[C@H](CO)O1)Nc1ccc(Cl)cc1 | -45.7 | -2.9 | . | . | . | . | .
C[C@H](O)C#Cc1cnc2c(c1)C(=O)N([C@H](C)CO)C[C@@H](C)[C@H](CN(C)C(=O)Nc1ccc(F)cc1)O2 | 22.6 | 12.5 | . | . | . | . | .
C[C@H]1CN([C@@H](C)CO)C(=O)c2cccc(NC(=O)C3CCOCC3)c2O[C@@H]1CN(C)Cc1ccc(C(=O)O)cc1 | -12.7 | 60.9 | 0.6 | . | . | . | .
C/C=C/c1ccc([C@@H]2[C@@H](CO)N(C(C)=O)[C@H]2CN(CC)C(=O)CC)cc1 | 100.7* | 4.8 | -7.8 | 106.0* | -8.5 | 16.7 | 33.4
C[C@H]1CN([C@@H](C)CO)C(=O)c2cc(NC(=O)NC3CCCCC3)ccc2O[C@H]1CN(C)C(=O)NC1CCCCC1 | -23.8 | 2.1 | -2.3 | . | . | . | .
C[C@H]1CN([C@@H](C)CO)C(=O)c2cccc(NC(=O)c3nc4ccccc4s3)c2O[C@H]1CN(C)Cc1ccc(Cl)c(Cl)c1 | 97.4* | -56.7 | 1.2 | 111.9* | 73.0 | 47.3* | 54.3*
O=C(C[C@@H]1CC[C@H]2[C@@H](COC[C@@H](O)CN2Cc2cc(F)ccc2F)O1)N1CCc2ccccc2C1 | 14.3 | 12.0 | 2.8 | . | . | . | .
